Measured values from PubChem BioAssay (NCATS).
Records with an inconclusive call do not appear. A call without a number means that no potency is given here. Activity calls are given as the source filed them. Calls follow the shape of the dose curve; as a rule, active = well fitted inhibition curve with a large enough effect; inconclusive = small, poorly fitted or top-dose-only effect; inactive = no such curve, though single readings can be large or run the other way. Where a SMILES comes first, the peptide text is derived from it. The star is where a group is joined. PhAc = O=C(Cc1ccccc1)*

Target: Cytochrome P450 3A7 (Homo sapiens) (UniProt P24462)
Sequence (P24462 whole entry, looked up): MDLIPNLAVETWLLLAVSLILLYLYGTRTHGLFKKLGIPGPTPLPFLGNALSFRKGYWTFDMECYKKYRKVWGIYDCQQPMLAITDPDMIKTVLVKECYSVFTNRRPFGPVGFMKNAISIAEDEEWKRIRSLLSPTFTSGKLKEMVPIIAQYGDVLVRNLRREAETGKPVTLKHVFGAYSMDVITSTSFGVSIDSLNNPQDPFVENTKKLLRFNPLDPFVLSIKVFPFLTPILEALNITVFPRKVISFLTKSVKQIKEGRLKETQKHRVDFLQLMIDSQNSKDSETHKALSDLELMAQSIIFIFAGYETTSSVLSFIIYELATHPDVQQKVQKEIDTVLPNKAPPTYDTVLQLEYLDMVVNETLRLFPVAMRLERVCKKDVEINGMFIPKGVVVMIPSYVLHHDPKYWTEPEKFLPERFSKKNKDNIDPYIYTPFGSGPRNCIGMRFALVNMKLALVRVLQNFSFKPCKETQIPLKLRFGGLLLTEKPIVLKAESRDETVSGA
Experiment: Cytochrome P450 family 3 subfamily A member 7 (CYP3A7) small molecule antagonists: luciferase biochemical qHTS assay (AID 1963596); also: nearly all actives have a fitted effect of over 40% in size
Details: P450-Glo CYP3A7 enzyme luminescence, 1 h; series mostly up to 57.4 µM
Outline: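 Luminescence from luciferin released by CYP3A7 from a proluciferin substrate, read 20 min after detection reagent. Compound and enzyme-substrate mix sat 10 min before NADPH regeneration solution; reaction ran 1 h at room temperature.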
Potency is read from the fitted curve at half-maximal effect.

Structure (SMILES) | Potency
CCCc1ccc(C(=O)O)cc1 | inactive
NC(=O)c1cccc2cn(-c3ccc(C4CCCNC4)cc3)nc12 (stereo not given) | inactive
CC(=O)Oc1cc(C(F)(F)F)ccc1C(=O)O | inactive
CCOC(=O)CNC(=O)[C@@H]1CCCN1C(=O)Cc1ccccc1 (PhAc-Pro-Gly-OEt) | inactive
Cc1cc(C)cc(NC(=O)Cn2c(=O)n(-c3ccc(C)c(C)c3)c(=O)c3oc4ccccc4c32)c1 | inactive
On1ncc(C2CCNCC2)c1-c1cccc(-c2ccccc2)c1 | inactive
CC(NC(=O)C(=O)Nc1c2c(nn1-c1ccccc1)CSC2)c1ccccc1 (stereo not given) | inactive
CNC(=O)COC(=O)N1CCC(CCc2ccc(Cl)cc2)CC1 | inactive
O=C1CC[C@H](C(=O)O)N1 | inactive
c1ccc2ccccc2c1 | inactive
O=C(OCc1ccccc1)c1cccnc1 | inactive
Cc1noc(=O)c2ccc(NC(=O)C(O)(CC(C)(C)c3cccc4c3OCC4)C(F)(F)F)cc12 (stereo not given) | inactive
Cn1nc(-c2ccc(C(F)(F)F)cc2)nc2c(=O)n(C)c(=O)nc1-2 | inactive
CN(C)C(=O)NC1CCC(CCN2CCN(c3cccc(Cl)c3Cl)CC2)CC1 (stereo not given) | inactive
FC(F)OC(Cl)C(F)(F)F (stereo not given) | inactive
NC(=O)OCC(O)COc1ccc(Cl)cc1 (stereo not given) | inactive
CCCN(CCN1CCN(c2ccccc2OC)CC1)C1CCc2ncsc2C1 (stereo not given) | inactive
Cc1ccc(-c2nnc(Nc3ccc(Br)cc3)c3ccccc23)cc1S(=O)(=O)NCc1nc2ccccc2[nH]1 | inactive
Fc1ccc(-c2c3cccc(C(F)(F)F)c3nn2Cc2ccc(F)cc2Cl)cc1 | inactive
O=C1CCC(=O)N1CO | inactive

Structure (SMILES) | Potency
Cc1c(O)cc2c(c1C)O[C@](C)(CCC[C@H](C)CCC[C@H](C)CCCC(C)C)CC2 | inactive
CC1(C#N)CCN(c2c(C(=O)N3CCC(C(=O)C4CC4)CC3)cnc3ccc(F)cc23)CC1 | inactive
CNC1CCN(C(Cc2cccc(-c3ccncc3)c2)C(=O)c2sc3c(F)ccc(F)c3c2Cl)CC1 (stereo not given) | 2390 nM (active)
Cc1ccc(C2=Nc3ccccc3N(CC(=O)Nc3ccccc3F)C(=O)C2)cc1C | inactive
CCOC(=O)c1ccc(Nc2nc3nonc3nc2Nc2cccc(C)c2C)cc1 | inactive
CC(C)[C@H]1CC[C@H](C)C[C@H]1O | inactive
CN(C)c1ccc(C(=C2C=CC(=[N+](C)C)C=C2)c2c(O)c(S(=O)(=O)[O-])cc3cc(S(=O)(=O)O)ccc23)cc1 | inactive
OC1CCC(Nc2ncc3nc(Nc4c(F)cc(F)cc4F)n([C@H]4CCOC4)c3n2)CC1 (stereo not given in full) | inactive
N[C@@H]1CCCCN(c2c(F)cc3c(=O)c(C(=O)O)cn(C4CC4)c3c2Cl)C1 | inactive
CN1C(=O)OC(C)(C)C1=O | inactive
Cc1nc(NC(=O)N2CCCC2C(N)=O)sc1-c1csc(C(C)(C)C)n1 (stereo not given) | inactive
Oc1ccc(C2(c3ccccc3F)CCC(F)(F)CC2)cc1 | 5010 nM (active)
Cc1ccc(Cn2c(SCc3ccc(C(=O)N4CCCCCC4)cc3)nc3ccncc32)cc1 | inactive
COc1ccc([C@@H]2N[C@H](C(=O)O)Cc3c2[nH]c2ccccc32)cc1CN1CCN(c2ccccc2F)CC1 | inactive
Cc1ccc(-n2c(SCc3cccc(F)c3)nc3[nH]ncc3c2=O)cc1C | inactive
O=C(O)CCC(=O)C(=O)O | inactive
CCOc1ccc(CNC(=O)Cn2c(=O)c3cccn3c3ccc(F)cc32)cc1 | 425 nM (active)
COC(C)=O | inactive
COc1ccccc1NC(=O)Cc1c(C(=O)O)[nH]c2ccc(Cl)cc12 | inactive
C=Cc1ccccc1 | inactive
